Hits are enriched below; roughly 1.3% of the tested compounds scored in any of these assays.
Integrin act MD: activators of alpha7 integrin expression for muscular dystrophy; alpha7betagal myoblasts, beta-gal FDG fluorescence, 48 h; Potency, µM (top dose mostly 38.3 µM), actives largely listed as activators; 350,000 tested, 0.064% active; AID 624291; also: nearly all actives have a fitted effect of over 60% in size
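Alpha7betagal+/- myoblasts (passage 13) were plated 16-24 hr, then exposed to compounds (1:260 dilution of DMSO stock) for 48 hours at 37C. After MPER lysis, β-galactosidase reporter activity was read as FDG fluorescence (ex 480/em 540) after 30 minutes.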
IL2 activator: IL-2 activation | IL-2 activation reporter assay, cell-based qHTS; stimulated with anti-CD3/CD4/CD28 beads; in transgenic mouse T cells | activation, % (series mostly up to about 46 µM) | 360,000 tested, 0.065% active | AID 652025; in the data active = activation above about 50%; inconclusive = mostly about 30% to 49%
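EGFP and DsRed fluorescence is measured by plate cytometry in unstimulated transgenic mouse T cells exposed to compound for 60 minutes, then stimulated 18 hours at 37 degrees C with anti-CD3/anti-CD4 beads plus anti-CD28.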
PKM2 activator: PKM2 (human) enzyme activation | purified PKM2, Kinase-Glo ATP luminescence, activation; response scale: 0% is enzyme alone, no compound | Potency, µM (highest dose often 57.5 µM), actives largely listed as activators | 260,000 tested, 0.34% active | AID 1631; also: nearly all actives have a fitted effect of over 55% in size
Target sequence (P14618 whole entry, looked up): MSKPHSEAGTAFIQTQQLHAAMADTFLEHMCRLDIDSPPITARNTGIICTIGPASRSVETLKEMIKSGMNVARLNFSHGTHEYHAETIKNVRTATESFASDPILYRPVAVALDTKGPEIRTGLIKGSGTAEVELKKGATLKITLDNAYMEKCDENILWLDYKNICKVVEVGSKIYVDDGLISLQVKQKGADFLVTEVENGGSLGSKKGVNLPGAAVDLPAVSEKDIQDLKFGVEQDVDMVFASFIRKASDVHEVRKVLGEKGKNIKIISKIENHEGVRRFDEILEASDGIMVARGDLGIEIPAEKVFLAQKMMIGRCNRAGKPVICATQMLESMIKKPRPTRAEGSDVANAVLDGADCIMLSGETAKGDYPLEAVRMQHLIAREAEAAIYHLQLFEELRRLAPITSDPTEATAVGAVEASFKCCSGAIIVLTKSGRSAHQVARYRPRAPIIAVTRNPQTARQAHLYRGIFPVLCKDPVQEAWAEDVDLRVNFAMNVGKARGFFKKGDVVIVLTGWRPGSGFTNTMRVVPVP
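ATP formation by purified human PK-M2, quantified via coupled luciferase luminescence after 1 h at room temperature with 0.1 mM ADP and 0.5 mM PEP final.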
Anesthetic bind: candidate novel general anesthetic via apoferritin binding; P02791; apoferritin/1-aminoanthracene competitive binding, fluorescence; Potency, µM (top dose mostly 77.5 µM), most hits filed as inhibitors; 350,000 tested, 0.074% active; also: nearly all actives have a fitted effect of over 20% in size
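Probe: 1-aminoanthracene (50% saturated, PBS). Protein: horse-spleen apoferritin, 10 uM. Incubation: 10 min, room temperature. Detection: 380 nm excitation, 535 nm emission. Analysis: normalized response, four-parameter Hill.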
BRCA1 expr act: increases BRCA1 expression; MCF7-BRCA1-FFLuc reporter, luminescence, 48 h; response scale: scaled: vehicle 0%, 10 µM genistein 100%; Potency, µM (top dose mostly 46.1 µM), actives largely listed as activators; 380,000 tested, 1.1% active; AID 624202; also: nearly all actives have a fitted effect of over 80% in size
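Activators of BRCA1 expression were detected as increased firefly luciferase luminescence in engineered MCF7 cells after 48 h compound incubation. Signals were scaled to genistein 10 microM as full activation.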
Of the large screens only hits and unclear results are named; the others gave an inactive call. Unless noted, calls follow the shape of the dose curve; as a rule, active = well fitted curve in the direction sought with a large enough effect; inconclusive = small, poorly fitted or top-dose-only effect, or another doubt; inactive = no such curve, though single readings can be large; an effect the other way counts as inactive or inconclusive.

COc1cccc(/C=N/n2c(N)nc3ccccc32)c1OC	BRCA1 expr act 10µM
S=C(c1ccc(-c2ccc(Br)cc2)o1)N1CCOCC1	PKM2 activator 13µM, BRCA1 expr act inconclusive
COc1cc(OC)c(OC)cc1/C=C/c1cc[n+](C)c2ccccc12	none (no result: Integrin act MD, IL2 activator, PKM2 activator, Anesthetic bind)
C/C(CCc1oc2c(Br)cc(Br)cc2c1-c1ccc(C)o1)=N\O	PKM2 activator 16µM
COc1ccc(N2CCN(C(=O)c3cc4c(=O)n(Cc5cccs5)ccc4nc3C)CC2)cc1	none (no result: Integrin act MD, IL2 activator, PKM2 activator, BRCA1 expr act)
C=C1Cc2c(Cl)cc3[nH]c4c5c3c2[C@@]2(O)[C@@H]1C[C@@H]2C(C)(C)O[C@H]5[C@@H]1CC[C@@]2(O)[C@@]35O[C@@H]3[C@@H](O)[C@@H](C(=O)O)O[C@H]5CC[C@]2(C)[C@@]41C	none (no result: Integrin act MD, IL2 activator, PKM2 activator, BRCA1 expr act)
CC1(C)OC(=O)C2(Cc3ccccc3N3CCC(c4ccccc4)CC32)C(=O)O1 (stereo not given)	none (no result: Integrin act MD, IL2 activator, PKM2 activator, Anesthetic bind)
CCc1nc(SCc2ccc(OC)cc2)n[nH]1	BRCA1 expr act 11µM
COCc1ccc(C(=O)N(C)CC2CCCN(CCc3ccc(OC)cc3)C2)o1 (stereo not given)	Integrin act MD inconclusive, BRCA1 expr act 13µM (no result: PKM2 activator)
O=C(c1ccc2c(c1)N(Cc1cccc(Cl)c1)C(=O)c1ccccc1S2(=O)=O)N1CCCCCC1	none (no result: Integrin act MD, IL2 activator, PKM2 activator, BRCA1 expr act)
Cc1nc2oc3ccc(F)cc3c(=O)c2cc1C(=O)O	Integrin act MD inconclusive (no result: PKM2 activator)
CCCC(=O)N=C1SC2CS(=O)(=O)CC2N1c1ccc(-c2nc3ccc(C)cc3s2)cc1 (stereo not given)	BRCA1 expr act 16µM
Cc1cc(/C=C2/C(=O)NN(c3ccccc3)C2=O)c(C)n1-c1ccc(O)cc1	none
Cc1cc(SCC(=O)N/N=C/c2ccc(O)c(O)c2O)c(C)cc1Br	Anesthetic bind 31.6µM
Cc1nn2c3c(cnc2c1-c1ccccc1)C(=O)CCC3	BRCA1 expr act 13µM
CN(C)c1ccc(NC(=O)/C=C/c2ccccc2Cl)cc1	BRCA1 expr act inconclusive
Cn1c(/C(C#N)=C/c2ccncc2)nc2ccccc21	none
O=C(CCCc1nc2ccccc2s1)N1CCN(S(=O)(=O)c2cccs2)CC1	PKM2 activator 4.5µM
COc1ccc(OC)c(C2=Nn3c(nnc3-c3ccc(OC)c(OC)c3)SC2)c1	none (no result: Integrin act MD, IL2 activator, PKM2 activator, BRCA1 expr act)
O=C(Nc1nc(-c2ccc(Cl)cc2)cs1)C1CCCO1 (stereo not given)	Integrin act MD inconclusive, BRCA1 expr act 6.3µM
C1=Cc2ccccc2/C1=C\c1cccc(/C=C2\C=Cc3ccccc32)c1	none (no result: Integrin act MD, IL2 activator, PKM2 activator, Anesthetic bind)
CC(C)(C)S(=O)(=O)c1cnc(-c2ccc(Cl)cc2)nc1N	BRCA1 expr act 2.8µM
O=C(O)c1ccc(/C=C2/SC(=S)N(Cc3ccccc3)C2=O)cc1	none (no result: PKM2 activator)
O=c1cc(-c2ccc(O)cc2)oc2ccccc12	BRCA1 expr act inconclusive
CC(C(=O)Nc1ccccc1C(F)(F)F)n1nc(-c2ccccc2)c2c(c1=O)CCCC2 (stereo not given)	Anesthetic bind inconclusive (no result: Integrin act MD, IL2 activator, PKM2 activator)
N#C/C(=C\c1ccc(-c2ccccc2)cc1)c1nc(-c2ccco2)cs1	IL2 activator 79
CC1CCN(C(=O)/C=C/c2ccc(C(C)(C)C)cc2)CC1	none
CCOc1ccc(NC(=O)CCc2c(C)nc3cc(-c4ccc(Cl)cc4)nn3c2C)cc1	none (no result: Integrin act MD, IL2 activator, PKM2 activator, BRCA1 expr act)
O=C(c1ccccc1)N1CCc2cc(CNS(=O)(=O)c3ccc(Cl)s3)ccc21	none (no result: Integrin act MD, IL2 activator, PKM2 activator, BRCA1 expr act)
CCS(=O)(=O)N1Cc2ccccc2CC1C(=O)Nc1cccc(C)c1 (stereo not given)	Anesthetic bind inconclusive, BRCA1 expr act 5µM
N#C/C(=C\c1ccc(Cl)cc1)c1nc(-c2ccco2)cs1	none
CC1CCN(C(=O)c2cc3ccccc3o2)CC1	BRCA1 expr act 11.2µM
O=C(O)[C@H]1O[C@@H](Oc2ccc3ccc(=O)oc3c2)[C@H](O)[C@@H](O)[C@@H]1O	none (no result: Integrin act MD, IL2 activator, PKM2 activator, BRCA1 expr act)
O=C(NCCCN1CCN(c2ccccc2F)CC1)c1ccc2nc(N3CCCCC3)sc2c1	none (no result: Integrin act MD, IL2 activator, PKM2 activator)
Cc1ccc(-c2nnn(CCC(=O)NC(C)(C)C)n2)cc1	BRCA1 expr act 14µM
O=C(CNc1ccc(C(F)(F)F)cc1[N+](=O)[O-])OCC(=O)c1ccccc1	Anesthetic bind 28.2µM
CCc1cc(C(=O)NNC(=S)Nc2ccccc2C)cs1	BRCA1 expr act 10µM
COc1cccc(N2CC(NC(=O)c3cc(Cl)ccc3OC)CC2=O)c1 (stereo not given)	none (no result: Integrin act MD, IL2 activator, PKM2 activator, BRCA1 expr act)
COC(=O)N/N=C(C)/C=C/c1ccccc1	BRCA1 expr act 3.5µM (no result: PKM2 activator, Anesthetic bind)
CCc1ccc(CNCc2c(C(=O)O)n(Cc3cccc(F)c3)c3cc(OC)ccc23)cc1	none (no result: Integrin act MD, IL2 activator, PKM2 activator, BRCA1 expr act)
COc1ccc(/C=N/Nc2ccc([N+](=O)[O-])cc2)cc1O	BRCA1 expr act 8.9µM (no result: PKM2 activator)
Cc1nc(-c2ccc(S(=O)(=O)Nc3cccc(Cl)c3)cc2)co1	PKM2 activator 7.9µM
COc1ccc(C(=O)Nc2nc3ccccc3s2)cc1OC	BRCA1 expr act 4.47µM
